The target in experiment [1] is T1, Serine/threonine-protein kinase D2 (Homo sapiens) (UniProt Q9BZL6).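 Note: mean value of PRKD2 inhibition, from the GSK PKIS screening panel.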
T1 sequence (whole entry): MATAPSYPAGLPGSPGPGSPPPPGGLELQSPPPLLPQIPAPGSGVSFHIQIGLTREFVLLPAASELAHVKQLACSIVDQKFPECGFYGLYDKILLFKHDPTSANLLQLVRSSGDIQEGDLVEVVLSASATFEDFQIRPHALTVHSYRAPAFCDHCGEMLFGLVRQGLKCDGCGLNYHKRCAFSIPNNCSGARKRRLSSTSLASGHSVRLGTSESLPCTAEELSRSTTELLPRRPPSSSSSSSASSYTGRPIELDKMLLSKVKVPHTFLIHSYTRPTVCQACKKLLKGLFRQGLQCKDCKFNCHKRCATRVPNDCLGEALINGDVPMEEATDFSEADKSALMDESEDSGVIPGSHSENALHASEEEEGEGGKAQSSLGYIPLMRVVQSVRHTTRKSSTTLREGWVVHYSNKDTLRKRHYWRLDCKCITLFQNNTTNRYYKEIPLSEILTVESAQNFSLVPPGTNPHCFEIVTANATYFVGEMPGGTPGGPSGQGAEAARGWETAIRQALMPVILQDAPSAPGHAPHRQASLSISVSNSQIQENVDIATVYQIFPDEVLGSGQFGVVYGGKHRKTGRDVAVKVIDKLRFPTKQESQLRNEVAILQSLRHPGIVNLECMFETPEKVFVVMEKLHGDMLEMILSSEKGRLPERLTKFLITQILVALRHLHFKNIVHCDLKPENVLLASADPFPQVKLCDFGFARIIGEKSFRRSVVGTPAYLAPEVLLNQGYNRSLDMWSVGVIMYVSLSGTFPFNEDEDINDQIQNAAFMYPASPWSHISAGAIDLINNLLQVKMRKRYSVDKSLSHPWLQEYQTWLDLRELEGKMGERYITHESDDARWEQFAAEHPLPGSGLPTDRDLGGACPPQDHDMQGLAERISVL
The conditions noted are these: at 1 µM.

Experiment [2] deals with T2, Serine/threonine-protein kinase D3 (Homo sapiens) (UniProt O94806).
T2 sequence (whole entry): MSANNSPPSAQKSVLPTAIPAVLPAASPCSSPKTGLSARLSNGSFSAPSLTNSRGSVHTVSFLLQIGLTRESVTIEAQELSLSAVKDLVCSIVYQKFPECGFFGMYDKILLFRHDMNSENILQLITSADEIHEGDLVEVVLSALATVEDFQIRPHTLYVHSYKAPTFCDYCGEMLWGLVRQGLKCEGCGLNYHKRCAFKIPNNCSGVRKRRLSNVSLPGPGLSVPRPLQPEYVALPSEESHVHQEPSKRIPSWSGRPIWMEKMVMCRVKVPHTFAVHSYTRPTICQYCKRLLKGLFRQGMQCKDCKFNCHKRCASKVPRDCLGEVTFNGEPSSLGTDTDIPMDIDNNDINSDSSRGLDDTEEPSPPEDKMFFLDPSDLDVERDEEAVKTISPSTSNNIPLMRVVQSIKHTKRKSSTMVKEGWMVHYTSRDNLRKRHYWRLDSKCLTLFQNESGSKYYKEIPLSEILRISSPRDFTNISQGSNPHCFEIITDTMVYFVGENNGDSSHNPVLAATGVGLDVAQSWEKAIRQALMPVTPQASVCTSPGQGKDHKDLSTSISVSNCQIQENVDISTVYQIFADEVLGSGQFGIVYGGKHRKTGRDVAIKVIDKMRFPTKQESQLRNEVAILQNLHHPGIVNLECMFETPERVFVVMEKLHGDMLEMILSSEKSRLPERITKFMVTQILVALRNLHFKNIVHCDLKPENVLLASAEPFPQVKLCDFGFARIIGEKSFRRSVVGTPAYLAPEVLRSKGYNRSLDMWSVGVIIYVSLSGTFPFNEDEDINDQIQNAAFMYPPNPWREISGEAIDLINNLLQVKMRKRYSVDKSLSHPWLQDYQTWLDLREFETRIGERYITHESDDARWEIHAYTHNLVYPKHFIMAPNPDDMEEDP
The conditions noted are these: at 0.1 µM.

Experiment [3] has as its target T2, Serine/threonine-protein kinase D3 (Homo sapiens). The conditions noted are these: at 1 µM.
The target in experiment [4] is T3, cGMP-dependent protein kinase 1 (Homo sapiens) (UniProt Q13976).
T3 sequence (whole entry): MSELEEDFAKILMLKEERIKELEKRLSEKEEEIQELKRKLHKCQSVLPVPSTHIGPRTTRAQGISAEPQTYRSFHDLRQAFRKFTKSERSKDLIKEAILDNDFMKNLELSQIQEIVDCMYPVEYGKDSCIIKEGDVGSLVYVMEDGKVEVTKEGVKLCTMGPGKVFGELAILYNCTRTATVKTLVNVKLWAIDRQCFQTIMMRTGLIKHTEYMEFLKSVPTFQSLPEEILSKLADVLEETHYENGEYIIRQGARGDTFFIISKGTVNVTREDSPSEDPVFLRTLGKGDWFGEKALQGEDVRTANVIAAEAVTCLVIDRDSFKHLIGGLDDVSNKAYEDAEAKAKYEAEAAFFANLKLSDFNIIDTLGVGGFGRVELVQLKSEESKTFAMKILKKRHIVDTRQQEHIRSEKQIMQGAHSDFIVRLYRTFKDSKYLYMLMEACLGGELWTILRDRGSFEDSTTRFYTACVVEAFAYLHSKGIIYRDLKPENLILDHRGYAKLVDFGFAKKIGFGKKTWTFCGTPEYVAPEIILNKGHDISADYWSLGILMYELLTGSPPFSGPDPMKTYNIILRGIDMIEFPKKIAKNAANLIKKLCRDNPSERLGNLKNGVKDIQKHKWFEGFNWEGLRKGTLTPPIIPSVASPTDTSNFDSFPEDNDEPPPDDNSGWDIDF
The conditions noted are these: at 0.1 µM.

Experiment [5] addresses T3, cGMP-dependent protein kinase 1 (Homo sapiens). The conditions noted are these: at 1 µM.
In experiment [6] the target is T4, cGMP-dependent protein kinase 2 (Homo sapiens) (UniProt Q13237).
T4 sequence (whole entry): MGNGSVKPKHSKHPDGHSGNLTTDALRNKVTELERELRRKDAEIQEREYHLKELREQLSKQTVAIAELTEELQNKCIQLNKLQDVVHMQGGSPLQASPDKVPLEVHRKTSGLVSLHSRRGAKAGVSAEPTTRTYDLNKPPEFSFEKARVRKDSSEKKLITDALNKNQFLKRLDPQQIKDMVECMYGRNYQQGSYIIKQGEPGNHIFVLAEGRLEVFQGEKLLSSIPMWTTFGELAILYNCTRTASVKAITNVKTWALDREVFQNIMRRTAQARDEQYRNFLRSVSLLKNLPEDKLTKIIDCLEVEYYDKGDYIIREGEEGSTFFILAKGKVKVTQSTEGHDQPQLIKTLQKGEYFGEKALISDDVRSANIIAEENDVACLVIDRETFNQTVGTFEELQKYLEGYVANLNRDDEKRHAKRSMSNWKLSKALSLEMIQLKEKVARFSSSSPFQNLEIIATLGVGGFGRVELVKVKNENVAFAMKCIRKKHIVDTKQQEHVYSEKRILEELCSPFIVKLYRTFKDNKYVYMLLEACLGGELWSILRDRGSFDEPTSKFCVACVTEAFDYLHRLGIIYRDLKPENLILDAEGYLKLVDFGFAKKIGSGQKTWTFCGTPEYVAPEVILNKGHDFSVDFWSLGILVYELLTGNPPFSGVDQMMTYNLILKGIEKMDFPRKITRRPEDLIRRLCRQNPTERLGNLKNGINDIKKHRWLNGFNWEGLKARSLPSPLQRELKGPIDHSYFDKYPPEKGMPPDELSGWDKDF
The conditions noted are these: at 0.1 µM.

Experiment [7] has as its target T4, cGMP-dependent protein kinase 2 (Homo sapiens). As to conditions: at 1 µM.
Experiment [8] has as its target T5, cAMP-dependent protein kinase catalytic subunit PRKX (Homo sapiens) (UniProt P51817).
T5 sequence (whole entry): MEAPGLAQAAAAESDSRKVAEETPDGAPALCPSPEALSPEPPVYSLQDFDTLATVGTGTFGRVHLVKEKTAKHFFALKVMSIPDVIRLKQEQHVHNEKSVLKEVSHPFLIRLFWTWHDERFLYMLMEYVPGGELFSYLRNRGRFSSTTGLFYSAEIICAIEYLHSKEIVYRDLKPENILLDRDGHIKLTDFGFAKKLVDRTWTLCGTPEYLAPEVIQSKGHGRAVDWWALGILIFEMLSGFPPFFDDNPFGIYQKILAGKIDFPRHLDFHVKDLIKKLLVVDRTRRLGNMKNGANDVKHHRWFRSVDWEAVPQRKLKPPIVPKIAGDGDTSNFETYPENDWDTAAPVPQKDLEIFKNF
The conditions noted are these: at 0.1 µM.

The target of experiment [9] is T5, cAMP-dependent protein kinase catalytic subunit PRKX (Homo sapiens). The conditions noted are these: at 1 µM.
The target in experiment [10] is Rho-associated protein kinase 1 (Homo sapiens) (UniProt Q13464). As to conditions: at 0.1 µM.
Experiment [11] shares this target. As to conditions: at 1 µM.
Experiment [12] has as its target Rho-associated protein kinase 2 (Homo sapiens) (UniProt O75116). As to conditions: at 0.1 µM.
For experiment [13] the target is unchanged. As to conditions: at 1 µM.
For experiment [14], the target named is Ribosomal protein S6 kinase alpha-1 (Homo sapiens) (UniProt Q15418). The conditions noted are these: at 0.1 µM.
For experiment [15] the target is unchanged. As to conditions: at 1 µM.
Experiment [16] addresses Ribosomal protein S6 kinase alpha-3 (Homo sapiens) (UniProt P51812). As to conditions: at 0.1 µM.
Experiment [17] has the same target. The conditions noted are these: at 1 µM.
Experiment [18] deals with Ribosomal protein S6 kinase alpha-2 (Homo sapiens) (UniProt Q15349). The conditions noted are these: at 0.1 µM.
The target is the same in experiment [19]. The conditions noted are these: at 1 µM.
In experiment [20] the target is Ribosomal protein S6 kinase alpha-6 (Homo sapiens) (UniProt Q9UK32). As to conditions: at 0.1 µM.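 Note: reported value is the mean inhibition of RSK4, from the GSK PKIS kinase inhibitor screen.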

Ribosomal protein S6 kinase alpha-1 (Homo sapiens), sequence (Q15418 whole entry): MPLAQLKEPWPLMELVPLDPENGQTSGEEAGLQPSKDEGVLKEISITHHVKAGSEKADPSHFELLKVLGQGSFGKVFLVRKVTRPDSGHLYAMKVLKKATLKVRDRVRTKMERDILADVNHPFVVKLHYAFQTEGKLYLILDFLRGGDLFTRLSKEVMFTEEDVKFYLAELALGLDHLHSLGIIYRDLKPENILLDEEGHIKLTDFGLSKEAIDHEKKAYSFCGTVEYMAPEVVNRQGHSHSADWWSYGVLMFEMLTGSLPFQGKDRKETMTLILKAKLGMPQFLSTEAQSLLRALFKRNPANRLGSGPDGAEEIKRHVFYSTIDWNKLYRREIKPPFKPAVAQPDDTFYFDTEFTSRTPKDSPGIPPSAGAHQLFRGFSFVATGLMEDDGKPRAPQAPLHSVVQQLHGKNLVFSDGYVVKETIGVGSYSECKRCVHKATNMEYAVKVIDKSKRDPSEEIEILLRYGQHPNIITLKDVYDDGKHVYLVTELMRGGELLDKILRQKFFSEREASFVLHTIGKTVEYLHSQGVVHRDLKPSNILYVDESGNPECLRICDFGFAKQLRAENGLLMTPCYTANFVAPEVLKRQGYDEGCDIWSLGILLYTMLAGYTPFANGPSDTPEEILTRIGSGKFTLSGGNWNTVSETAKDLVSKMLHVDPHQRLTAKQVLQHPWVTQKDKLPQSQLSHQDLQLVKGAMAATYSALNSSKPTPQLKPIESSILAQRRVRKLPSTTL
Rho-associated protein kinase 2 (Homo sapiens), sequence (O75116 whole entry, looked up): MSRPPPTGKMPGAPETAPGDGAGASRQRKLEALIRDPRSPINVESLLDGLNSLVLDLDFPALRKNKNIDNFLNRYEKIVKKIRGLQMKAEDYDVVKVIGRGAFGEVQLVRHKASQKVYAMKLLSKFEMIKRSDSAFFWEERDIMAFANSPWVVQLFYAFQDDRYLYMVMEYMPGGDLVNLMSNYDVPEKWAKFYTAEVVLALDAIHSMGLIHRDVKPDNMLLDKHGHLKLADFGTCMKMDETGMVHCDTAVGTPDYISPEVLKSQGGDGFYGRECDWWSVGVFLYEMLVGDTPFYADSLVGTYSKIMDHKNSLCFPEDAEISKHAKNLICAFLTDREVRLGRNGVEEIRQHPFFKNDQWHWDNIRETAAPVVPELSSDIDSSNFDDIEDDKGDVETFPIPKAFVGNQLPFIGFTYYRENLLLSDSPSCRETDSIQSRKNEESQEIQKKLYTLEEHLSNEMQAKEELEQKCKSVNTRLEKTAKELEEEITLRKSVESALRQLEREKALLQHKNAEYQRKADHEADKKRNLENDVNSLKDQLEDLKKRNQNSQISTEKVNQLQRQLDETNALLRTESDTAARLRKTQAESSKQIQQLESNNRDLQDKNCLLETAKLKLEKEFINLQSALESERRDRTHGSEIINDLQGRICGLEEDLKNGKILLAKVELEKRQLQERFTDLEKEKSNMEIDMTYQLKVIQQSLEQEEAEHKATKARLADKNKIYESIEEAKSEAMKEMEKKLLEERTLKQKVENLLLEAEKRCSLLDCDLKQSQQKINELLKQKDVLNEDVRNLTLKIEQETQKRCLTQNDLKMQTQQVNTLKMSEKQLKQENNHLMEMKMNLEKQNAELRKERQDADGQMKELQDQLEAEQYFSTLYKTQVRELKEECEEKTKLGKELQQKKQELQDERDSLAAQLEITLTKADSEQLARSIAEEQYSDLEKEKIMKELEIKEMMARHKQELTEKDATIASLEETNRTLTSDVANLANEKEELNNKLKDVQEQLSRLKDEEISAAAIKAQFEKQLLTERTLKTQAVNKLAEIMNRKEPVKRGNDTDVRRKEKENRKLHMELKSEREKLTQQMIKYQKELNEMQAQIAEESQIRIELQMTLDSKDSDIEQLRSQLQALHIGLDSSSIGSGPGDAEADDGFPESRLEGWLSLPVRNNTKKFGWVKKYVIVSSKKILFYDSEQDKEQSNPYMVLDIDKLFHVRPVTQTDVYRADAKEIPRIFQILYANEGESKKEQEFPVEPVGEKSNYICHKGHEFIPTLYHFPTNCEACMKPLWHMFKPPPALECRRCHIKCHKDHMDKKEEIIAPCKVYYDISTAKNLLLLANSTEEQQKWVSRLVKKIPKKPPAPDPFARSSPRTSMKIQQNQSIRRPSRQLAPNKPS
Ribosomal protein S6 kinase alpha-2 (Homo sapiens), sequence (Q15349 whole entry): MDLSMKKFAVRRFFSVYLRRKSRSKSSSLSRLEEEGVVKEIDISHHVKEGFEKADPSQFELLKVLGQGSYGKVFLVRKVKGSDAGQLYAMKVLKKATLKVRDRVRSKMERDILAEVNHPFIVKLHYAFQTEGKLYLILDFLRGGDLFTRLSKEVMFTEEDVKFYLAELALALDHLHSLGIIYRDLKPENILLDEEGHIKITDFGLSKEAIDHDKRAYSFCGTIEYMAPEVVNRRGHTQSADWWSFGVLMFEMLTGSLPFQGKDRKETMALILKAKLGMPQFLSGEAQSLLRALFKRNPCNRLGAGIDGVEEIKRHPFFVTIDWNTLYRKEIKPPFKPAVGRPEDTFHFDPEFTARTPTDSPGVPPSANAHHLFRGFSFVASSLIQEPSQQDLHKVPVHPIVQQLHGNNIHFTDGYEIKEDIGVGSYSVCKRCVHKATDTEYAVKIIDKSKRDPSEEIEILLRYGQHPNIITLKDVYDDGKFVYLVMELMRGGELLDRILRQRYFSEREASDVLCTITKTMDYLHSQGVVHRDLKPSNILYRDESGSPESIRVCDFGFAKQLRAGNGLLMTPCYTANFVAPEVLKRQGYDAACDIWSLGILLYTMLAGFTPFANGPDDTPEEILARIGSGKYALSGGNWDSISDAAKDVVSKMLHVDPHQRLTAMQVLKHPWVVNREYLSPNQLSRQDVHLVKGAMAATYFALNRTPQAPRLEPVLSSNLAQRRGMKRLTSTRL
Rho-associated protein kinase 1 (Homo sapiens), sequence (Q13464 2-1354 limits assumed): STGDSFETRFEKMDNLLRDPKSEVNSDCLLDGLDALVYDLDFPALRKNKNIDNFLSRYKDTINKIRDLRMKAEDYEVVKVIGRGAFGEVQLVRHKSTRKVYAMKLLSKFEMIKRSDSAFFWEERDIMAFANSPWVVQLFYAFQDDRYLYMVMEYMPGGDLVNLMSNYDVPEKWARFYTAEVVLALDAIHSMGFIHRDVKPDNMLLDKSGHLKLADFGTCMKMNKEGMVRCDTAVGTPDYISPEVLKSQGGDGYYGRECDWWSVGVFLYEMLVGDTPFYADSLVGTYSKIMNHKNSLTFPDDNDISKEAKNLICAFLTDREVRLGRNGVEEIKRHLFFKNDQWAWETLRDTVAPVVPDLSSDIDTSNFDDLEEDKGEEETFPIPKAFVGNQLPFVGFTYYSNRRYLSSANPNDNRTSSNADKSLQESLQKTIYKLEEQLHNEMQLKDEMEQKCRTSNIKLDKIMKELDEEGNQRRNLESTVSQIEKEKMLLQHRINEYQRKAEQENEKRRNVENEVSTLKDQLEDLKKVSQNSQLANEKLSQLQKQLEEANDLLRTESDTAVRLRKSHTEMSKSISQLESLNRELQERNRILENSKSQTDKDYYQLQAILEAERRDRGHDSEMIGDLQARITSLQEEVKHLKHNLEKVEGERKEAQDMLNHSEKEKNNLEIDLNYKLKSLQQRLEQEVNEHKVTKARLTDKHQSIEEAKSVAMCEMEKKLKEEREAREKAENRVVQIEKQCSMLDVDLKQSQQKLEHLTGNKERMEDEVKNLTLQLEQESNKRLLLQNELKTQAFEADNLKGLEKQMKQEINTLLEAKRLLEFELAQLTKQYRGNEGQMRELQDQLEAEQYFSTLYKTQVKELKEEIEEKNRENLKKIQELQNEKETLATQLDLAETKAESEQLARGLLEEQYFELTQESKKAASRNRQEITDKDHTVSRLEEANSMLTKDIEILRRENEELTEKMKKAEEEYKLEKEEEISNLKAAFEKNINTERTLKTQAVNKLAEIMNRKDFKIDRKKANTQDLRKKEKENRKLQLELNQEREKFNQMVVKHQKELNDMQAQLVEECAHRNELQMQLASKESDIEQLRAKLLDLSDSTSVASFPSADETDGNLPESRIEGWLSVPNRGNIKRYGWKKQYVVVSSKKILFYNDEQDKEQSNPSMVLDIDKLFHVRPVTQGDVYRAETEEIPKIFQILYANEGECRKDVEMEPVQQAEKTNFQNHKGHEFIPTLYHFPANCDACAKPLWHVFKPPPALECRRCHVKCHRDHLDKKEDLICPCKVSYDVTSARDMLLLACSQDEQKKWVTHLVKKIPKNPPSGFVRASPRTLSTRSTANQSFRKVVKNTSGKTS
Ribosomal protein S6 kinase alpha-3 (Homo sapiens), sequence (P51812 whole entry): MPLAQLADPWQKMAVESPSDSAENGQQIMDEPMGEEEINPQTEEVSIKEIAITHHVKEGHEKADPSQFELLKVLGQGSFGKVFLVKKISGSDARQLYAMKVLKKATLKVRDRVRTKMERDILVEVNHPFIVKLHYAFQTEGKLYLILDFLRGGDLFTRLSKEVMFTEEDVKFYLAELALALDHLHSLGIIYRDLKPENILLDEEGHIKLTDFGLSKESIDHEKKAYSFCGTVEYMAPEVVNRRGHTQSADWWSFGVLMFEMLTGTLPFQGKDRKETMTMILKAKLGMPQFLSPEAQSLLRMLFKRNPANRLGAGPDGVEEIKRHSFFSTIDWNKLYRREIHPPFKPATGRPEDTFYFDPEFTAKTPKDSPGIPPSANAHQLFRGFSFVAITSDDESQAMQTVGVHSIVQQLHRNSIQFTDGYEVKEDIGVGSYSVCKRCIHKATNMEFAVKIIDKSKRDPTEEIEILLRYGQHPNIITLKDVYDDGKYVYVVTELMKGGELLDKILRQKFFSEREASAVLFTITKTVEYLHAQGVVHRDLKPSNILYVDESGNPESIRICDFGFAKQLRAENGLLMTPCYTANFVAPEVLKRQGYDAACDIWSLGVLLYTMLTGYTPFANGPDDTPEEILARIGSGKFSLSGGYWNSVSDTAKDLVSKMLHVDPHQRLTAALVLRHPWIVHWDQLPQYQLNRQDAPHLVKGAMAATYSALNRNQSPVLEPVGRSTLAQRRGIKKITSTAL

As for `N#Cc1c(NC(=O)c2cccc3ccccc23)sc2c1CCCC2`, the inhibition worked out at 2.96% in experiment [1]; 4.61% in [2]; 4.09% in experiment [3]; 3.4% in [4]; 3.28% in [5]; 1.51% in experiment [6]. Further, the inhibition in experiment [7] is 3.5%; in experiment [8], 2.34%; in [9] it was 1.92%; in [10] it was 0.98%; in [11], 2.34%; in experiment [12], 1.81%. Also, the inhibition in [13] stood at 1.22%; in experiment [14], 1.91%; in experiment [15], 0.22%; in experiment [16], 1.01%; in [17], 0.5%; in experiment [18] it was 2.55%. For the same compound, the inhibition in [19] was 2.14%; in experiment [20] it was 1.14%.
In the case of `NCc1ccc(-c2nc(-c3ccc(Cl)c(O)c3)c(-c3ccncc3)[nH]2)cc1`, the inhibition is 4.23% in experiment [1]; 0.72% in [2]; 1.93% in experiment [3]; 0.03% in experiment [4]; 2.4% in [5]; -0.25% in experiment [6]. Also, the inhibition in experiment [7] is 3.58%; in experiment [8] it was -0.67%; in experiment [9] it was -2.14%; in [10], -0.61%; in [11], 2.17%; in experiment [12], -0.88%. The inhibition in experiment [13] was 0.95%; in [14], -0.63%; in experiment [15], 1.3%; in experiment [16] it was -1.01%; in [17], -1.09%; in [18] it was 0.29%. Moreover, the inhibition worked out at 1.53% in [19] and 0.47% in experiment [20].
As for `CCn1c(-c2nonc2N)nc2cncc(C(=O)N3CC[C@H](N)C3)c21`, the inhibition was found to be 8.24% in experiment [1]; 3.97% in [2]; 7.57% in experiment [3]; 57% in experiment [4]; 82.5% in experiment [5]; 72.7% in [6]. Further, the inhibition came out at 83.7% in experiment [7]; 31.8% in experiment [8]; 73.4% in experiment [9]; 74.9% in experiment [12]; 83.5% in [13]; 44.6% in [14]. In addition, the inhibition in experiment [15] was determined as 75.8%; in [16], 31.3%; in experiment [17], 69.9%; in [18], 18.3%; in experiment [19], 65.9%; in [20] it was 6.13%.
Regarding `COc1cc(C=NNc2ncnc3c2cnn3-c2ccccc2)ccc1O`, the inhibition in experiment [1] turned out to be 2.86%; in experiment [2] it was 2.52%; in [3], 3%; in experiment [4], 1.67%; in [5], 1.52%; in experiment [6], 2.05%. Moreover, the inhibition in experiment [7] came out at 4.06%; in [8], 1.55%; in experiment [9], 1.36%; in [10] it was 0.41%; in [11], 3.41%; in [12] it was 1.64%. Moreover, the inhibition worked out at 8.94% in experiment [13]; 1.65% in [14]; 7.83% in experiment [15]; 1.16% in [16]; 6.18% in experiment [17]; 2.26% in [18]. The inhibition in [19] is 7.02%; in [20] it was 0.33%.

Usually inhibition stands for the change of the read-out against control, counted positive when it falls.

The values are drawn from ChEMBL document CHEMBL1961873, “Compounds: GSK PKIS; Assays: Nanosyn kinase panel” (2012).
